# Results published in article PMC7862700, “An all-to-all approach to the identification of sequence-specific readers for epigenetic DNA modifications on cytosine”.
# Legend:
# Test in all cases: DAPPL (digital affinity profiling via proximity ligation, sequencing); 10 mM Tris-HCl pH 7.5, 50 mM NaCl, 1 mM DTT, 4% glycerol, room temperature, 30 min; GST-TFs on glutathione beads, 16-mer random dsDNA library, 0.1% formaldehyde crosslink after washing; high values mean tight binding
# FLI1 = target: T1, FLI1 (Homo sapiens, UniProt Q01543 1-452); conditions: protein: recombinant; tags: N-terminal GST; dsDNA, one strand shown
# T1 sequence: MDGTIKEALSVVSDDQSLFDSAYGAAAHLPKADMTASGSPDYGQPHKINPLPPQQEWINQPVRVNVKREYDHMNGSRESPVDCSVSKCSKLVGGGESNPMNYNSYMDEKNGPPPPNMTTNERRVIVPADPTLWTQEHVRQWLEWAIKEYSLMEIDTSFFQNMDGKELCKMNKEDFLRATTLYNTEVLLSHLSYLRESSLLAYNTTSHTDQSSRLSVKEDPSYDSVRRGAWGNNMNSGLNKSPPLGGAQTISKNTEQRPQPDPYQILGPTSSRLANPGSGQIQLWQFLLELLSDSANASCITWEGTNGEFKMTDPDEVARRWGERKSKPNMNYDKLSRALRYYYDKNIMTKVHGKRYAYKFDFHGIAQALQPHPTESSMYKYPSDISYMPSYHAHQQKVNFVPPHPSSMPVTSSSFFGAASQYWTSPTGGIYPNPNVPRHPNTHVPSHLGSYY
# Summary of the method: (§1)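 Pools of DNA-barcoded human transcription factors, expressed in yeast as GST fusions on glutathione beads and combined with a tag-only sample, were incubated with 200 nmole of a 16-mer random double-stranded DNA library. Incubation took 30 min at room temperature in Tris/NaCl/DTT/glycerol buffer and was followed by washing, 0.1% formaldehyde crosslinking, proximity ligation (BsaI/T4 ligase, 1 h, 37 °C), PCR amplification and sequencing on an Illumina NextSeq500. Binding signal is the ratio of a hexamer's read frequency for a factor to its frequency for the tag-only sample.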
# ELK1 = target: T2, ELK1 (Homo sapiens, UniProt P19419 1-428); conditions: protein: recombinant; tags: N-terminal GST; dsDNA, one strand shown
# T2 sequence: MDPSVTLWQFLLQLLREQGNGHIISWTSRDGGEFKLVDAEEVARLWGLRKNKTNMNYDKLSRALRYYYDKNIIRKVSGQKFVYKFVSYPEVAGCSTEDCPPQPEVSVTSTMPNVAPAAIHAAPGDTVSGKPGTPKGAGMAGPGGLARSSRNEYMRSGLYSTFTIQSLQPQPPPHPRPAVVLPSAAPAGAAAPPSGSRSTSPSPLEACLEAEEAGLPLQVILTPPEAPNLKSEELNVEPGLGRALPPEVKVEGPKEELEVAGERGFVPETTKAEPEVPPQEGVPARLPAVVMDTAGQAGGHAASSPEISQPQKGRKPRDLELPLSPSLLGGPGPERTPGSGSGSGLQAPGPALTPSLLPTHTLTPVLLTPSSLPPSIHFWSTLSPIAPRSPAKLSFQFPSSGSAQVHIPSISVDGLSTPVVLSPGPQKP
# Summary of the method: as §1
# GABPA = target: T3, GABPA (Homo sapiens, UniProt Q06546 1-454); conditions: protein: recombinant; tags: N-terminal GST; dsDNA, one strand shown
# T3 sequence: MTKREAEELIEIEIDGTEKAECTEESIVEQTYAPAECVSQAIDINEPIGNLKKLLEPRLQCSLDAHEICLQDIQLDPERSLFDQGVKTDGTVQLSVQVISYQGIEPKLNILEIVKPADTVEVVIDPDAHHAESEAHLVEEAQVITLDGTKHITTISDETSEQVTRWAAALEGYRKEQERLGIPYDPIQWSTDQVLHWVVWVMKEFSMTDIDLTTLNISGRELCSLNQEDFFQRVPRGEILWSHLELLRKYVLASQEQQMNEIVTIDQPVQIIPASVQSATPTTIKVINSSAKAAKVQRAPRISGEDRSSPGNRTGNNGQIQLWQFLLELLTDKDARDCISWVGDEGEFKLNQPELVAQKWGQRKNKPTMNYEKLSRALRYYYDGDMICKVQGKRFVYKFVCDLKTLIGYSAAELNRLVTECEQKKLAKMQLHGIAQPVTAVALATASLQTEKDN
# Summary of the method: as §1
# ERG = target: T4, ERG (Homo sapiens, UniProt P11308 1-479); conditions: protein: recombinant; tags: N-terminal GST; dsDNA, one strand shown
# T4 sequence: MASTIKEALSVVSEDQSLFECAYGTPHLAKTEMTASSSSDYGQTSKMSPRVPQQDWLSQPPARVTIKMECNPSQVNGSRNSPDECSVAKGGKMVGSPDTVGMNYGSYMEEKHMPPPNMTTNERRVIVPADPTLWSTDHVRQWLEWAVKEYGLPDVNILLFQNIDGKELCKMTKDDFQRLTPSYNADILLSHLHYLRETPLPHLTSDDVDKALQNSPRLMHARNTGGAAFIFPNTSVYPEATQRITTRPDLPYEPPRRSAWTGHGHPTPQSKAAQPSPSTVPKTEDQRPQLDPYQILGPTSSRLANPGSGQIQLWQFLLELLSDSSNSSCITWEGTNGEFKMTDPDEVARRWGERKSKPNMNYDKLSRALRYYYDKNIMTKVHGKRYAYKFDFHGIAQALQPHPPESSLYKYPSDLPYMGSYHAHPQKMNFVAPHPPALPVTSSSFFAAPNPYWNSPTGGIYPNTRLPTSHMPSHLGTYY
# Summary of the method: as §1
# ELF1 = ELF1 (Homo sapiens, UniProt P32519 1-619); conditions: protein: recombinant; tags: N-terminal GST; dsDNA, one strand shown
# Chain of ELF1 (P32519 whole entry): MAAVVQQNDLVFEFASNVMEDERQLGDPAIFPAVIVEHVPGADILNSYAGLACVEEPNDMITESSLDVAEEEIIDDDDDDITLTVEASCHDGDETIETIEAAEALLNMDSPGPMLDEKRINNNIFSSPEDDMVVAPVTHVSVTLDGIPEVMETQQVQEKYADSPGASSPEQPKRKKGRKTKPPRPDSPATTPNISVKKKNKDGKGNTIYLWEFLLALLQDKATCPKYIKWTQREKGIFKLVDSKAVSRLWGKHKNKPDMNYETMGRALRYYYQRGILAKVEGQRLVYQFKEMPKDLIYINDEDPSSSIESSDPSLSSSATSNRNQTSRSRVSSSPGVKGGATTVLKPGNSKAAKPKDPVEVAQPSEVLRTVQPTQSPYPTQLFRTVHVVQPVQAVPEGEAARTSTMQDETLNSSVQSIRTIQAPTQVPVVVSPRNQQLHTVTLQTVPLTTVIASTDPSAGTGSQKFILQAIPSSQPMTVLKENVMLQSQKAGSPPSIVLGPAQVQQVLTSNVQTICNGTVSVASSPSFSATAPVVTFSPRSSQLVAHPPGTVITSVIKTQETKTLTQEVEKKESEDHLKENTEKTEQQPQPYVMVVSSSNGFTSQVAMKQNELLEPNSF
# Summary of the method: as §1
# EHF = target: T5, EHF (Homo sapiens, UniProt Q9NZC4 1-300); conditions: protein: recombinant; tags: N-terminal GST; dsDNA, one strand shown
# T5 sequence: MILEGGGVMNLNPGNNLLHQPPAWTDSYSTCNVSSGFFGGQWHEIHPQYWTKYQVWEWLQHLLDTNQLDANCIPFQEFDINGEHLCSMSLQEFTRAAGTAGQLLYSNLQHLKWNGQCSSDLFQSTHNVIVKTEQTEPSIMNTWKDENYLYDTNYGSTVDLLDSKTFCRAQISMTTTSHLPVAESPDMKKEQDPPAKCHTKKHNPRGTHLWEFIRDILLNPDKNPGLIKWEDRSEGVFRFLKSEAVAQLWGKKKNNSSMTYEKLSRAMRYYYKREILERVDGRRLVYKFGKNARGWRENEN
# Summary of the method: as §1
# SPI1 = SPI1 (Homo sapiens, UniProt P17947 1-270); conditions: protein: recombinant; tags: N-terminal GST; dsDNA, one strand shown
# Summary of the method: as §1
# SPIB = SPIB (Homo sapiens, UniProt Q01892 1-262); conditions: protein: recombinant; tags: N-terminal GST; dsDNA, one strand shown
# Chain of SPIB (Q01892 whole entry): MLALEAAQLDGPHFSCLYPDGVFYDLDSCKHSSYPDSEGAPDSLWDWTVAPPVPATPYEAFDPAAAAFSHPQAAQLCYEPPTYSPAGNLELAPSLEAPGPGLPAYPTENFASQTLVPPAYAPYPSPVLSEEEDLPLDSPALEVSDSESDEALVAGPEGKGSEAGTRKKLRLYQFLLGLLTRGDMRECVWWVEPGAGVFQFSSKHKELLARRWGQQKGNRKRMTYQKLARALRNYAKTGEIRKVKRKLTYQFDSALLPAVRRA
# Summary of the method: as §1
# ELK3 = target: T6, ELK3 (Homo sapiens, UniProt P41970 1-407); conditions: protein: recombinant; tags: N-terminal GST; dsDNA, one strand shown
# T6 sequence: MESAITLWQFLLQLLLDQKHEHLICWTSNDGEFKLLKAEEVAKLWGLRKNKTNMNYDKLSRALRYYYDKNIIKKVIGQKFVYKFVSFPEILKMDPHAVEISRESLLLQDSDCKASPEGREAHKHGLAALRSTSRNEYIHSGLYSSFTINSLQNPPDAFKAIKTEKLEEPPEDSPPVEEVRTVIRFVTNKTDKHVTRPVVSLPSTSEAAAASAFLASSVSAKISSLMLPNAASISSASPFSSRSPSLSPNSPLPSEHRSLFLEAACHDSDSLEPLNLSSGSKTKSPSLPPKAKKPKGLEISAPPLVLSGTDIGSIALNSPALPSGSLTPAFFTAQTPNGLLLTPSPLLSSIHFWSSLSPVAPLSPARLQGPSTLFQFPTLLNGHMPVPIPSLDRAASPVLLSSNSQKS
# Summary of the method: as §1
# FEV = target: T7, FEV (Homo sapiens, UniProt Q99581 1-238); conditions: protein: recombinant; tags: N-terminal GST; dsDNA, one strand shown
# T7 sequence: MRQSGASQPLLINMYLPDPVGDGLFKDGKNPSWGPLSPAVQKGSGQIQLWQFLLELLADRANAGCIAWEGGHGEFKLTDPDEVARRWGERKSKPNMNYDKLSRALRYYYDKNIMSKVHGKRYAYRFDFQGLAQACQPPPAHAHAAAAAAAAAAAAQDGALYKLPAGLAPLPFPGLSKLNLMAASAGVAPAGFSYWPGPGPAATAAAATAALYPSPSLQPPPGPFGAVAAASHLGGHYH
# Summary of the method: as §1
# ETV5 = ETV5 (Homo sapiens, UniProt P41161 1-510); conditions: protein: recombinant; tags: N-terminal GST; dsDNA, one strand shown
# Chain of ETV5 (P41161 whole entry): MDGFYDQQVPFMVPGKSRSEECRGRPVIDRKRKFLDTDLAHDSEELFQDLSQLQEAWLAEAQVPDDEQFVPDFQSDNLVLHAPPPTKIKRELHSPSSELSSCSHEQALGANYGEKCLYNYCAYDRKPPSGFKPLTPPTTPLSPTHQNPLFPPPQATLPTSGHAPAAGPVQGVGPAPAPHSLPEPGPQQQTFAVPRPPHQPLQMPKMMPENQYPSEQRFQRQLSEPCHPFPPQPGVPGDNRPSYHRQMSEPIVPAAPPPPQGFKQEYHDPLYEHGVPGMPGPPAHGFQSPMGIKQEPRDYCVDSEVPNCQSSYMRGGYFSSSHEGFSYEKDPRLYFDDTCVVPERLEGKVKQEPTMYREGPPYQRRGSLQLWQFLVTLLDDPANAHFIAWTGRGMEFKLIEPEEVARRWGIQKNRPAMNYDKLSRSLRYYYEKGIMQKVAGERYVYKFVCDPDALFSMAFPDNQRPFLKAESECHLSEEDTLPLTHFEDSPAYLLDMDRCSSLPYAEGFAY
# Summary of the method: as §1
# HSF1 = HSF1 (Homo sapiens, UniProt Q00613 1-529); conditions: protein: recombinant; tags: N-terminal GST; chain copies: 3; dsDNA, one strand shown
# Chain of HSF1 (Q00613 whole entry): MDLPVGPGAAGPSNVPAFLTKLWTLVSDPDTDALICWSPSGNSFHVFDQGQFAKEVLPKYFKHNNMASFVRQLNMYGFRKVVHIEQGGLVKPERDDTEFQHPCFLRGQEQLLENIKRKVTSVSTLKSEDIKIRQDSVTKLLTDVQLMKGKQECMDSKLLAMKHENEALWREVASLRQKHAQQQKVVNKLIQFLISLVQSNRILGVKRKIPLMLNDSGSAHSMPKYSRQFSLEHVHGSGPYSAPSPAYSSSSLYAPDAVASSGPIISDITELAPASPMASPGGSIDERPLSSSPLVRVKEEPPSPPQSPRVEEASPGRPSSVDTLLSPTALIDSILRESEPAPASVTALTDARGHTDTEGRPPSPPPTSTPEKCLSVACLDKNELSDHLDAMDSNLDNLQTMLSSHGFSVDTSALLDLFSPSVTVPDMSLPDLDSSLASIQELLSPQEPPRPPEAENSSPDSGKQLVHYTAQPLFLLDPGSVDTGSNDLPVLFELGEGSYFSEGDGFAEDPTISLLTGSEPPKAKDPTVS
# Summary of the method: as §1
# SPIC = target: T8, SPIC (Homo sapiens, UniProt Q8N5J4 1-248); conditions: protein: recombinant; tags: N-terminal GST; dsDNA, one strand shown
# T8 sequence: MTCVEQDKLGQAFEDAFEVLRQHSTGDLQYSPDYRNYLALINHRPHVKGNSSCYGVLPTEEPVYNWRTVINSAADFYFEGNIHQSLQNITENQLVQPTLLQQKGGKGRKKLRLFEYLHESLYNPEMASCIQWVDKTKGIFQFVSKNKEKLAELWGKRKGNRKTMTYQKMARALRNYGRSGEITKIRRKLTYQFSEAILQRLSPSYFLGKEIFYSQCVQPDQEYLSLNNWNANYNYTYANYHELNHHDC
# Summary of the method: as §1
# ELF4 = ELF4 (Homo sapiens, UniProt Q99607 1-663); conditions: protein: recombinant; tags: N-terminal GST; dsDNA, one strand shown
# Chain of ELF4 (Q99607 whole entry): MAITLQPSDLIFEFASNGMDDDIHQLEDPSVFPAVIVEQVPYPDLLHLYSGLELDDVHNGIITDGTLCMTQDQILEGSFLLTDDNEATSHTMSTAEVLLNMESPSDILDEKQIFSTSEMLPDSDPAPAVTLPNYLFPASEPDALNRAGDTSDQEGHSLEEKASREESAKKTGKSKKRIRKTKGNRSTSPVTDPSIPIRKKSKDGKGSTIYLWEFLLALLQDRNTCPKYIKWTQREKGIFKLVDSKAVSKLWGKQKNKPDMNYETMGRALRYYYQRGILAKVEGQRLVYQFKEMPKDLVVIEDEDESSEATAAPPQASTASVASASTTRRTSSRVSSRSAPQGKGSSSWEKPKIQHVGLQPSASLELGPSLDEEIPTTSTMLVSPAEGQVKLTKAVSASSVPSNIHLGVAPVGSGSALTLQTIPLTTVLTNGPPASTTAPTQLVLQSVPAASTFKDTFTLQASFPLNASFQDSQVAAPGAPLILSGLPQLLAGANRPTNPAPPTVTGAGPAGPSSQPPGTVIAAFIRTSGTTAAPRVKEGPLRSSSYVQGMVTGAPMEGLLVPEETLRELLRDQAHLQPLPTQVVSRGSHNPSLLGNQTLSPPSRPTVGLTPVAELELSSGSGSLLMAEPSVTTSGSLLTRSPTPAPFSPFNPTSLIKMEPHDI
# Summary of the method: as §1
# ELK4 = target: T9, ELK4 (Homo sapiens, UniProt P28324-2 1-405); conditions: protein: recombinant; tags: N-terminal GST; dsDNA, one strand shown
# T9 sequence: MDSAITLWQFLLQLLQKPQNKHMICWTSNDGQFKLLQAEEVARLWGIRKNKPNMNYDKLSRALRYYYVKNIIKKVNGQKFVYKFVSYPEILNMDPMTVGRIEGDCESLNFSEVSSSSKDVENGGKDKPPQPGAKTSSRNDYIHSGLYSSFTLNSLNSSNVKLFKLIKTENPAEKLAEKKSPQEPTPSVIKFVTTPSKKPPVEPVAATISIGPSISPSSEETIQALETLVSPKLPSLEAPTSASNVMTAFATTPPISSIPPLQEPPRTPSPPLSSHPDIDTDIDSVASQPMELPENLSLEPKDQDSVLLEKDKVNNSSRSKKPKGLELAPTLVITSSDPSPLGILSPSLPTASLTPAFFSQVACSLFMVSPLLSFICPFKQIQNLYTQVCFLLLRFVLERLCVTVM
# Summary of the method: as §1
# ETV2 = target: T10, ETV2 (Homo sapiens, UniProt O00321 1-342); conditions: protein: recombinant; tags: N-terminal GST; dsDNA, one strand shown
# T10 sequence: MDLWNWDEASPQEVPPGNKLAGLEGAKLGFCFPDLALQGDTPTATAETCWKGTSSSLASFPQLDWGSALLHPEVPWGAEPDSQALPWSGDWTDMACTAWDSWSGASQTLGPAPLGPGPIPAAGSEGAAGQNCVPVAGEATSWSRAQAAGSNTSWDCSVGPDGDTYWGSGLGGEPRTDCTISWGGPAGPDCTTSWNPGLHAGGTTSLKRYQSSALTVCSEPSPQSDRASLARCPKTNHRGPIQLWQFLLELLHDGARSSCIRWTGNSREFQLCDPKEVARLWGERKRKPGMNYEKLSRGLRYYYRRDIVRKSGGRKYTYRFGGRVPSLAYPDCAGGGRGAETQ
# Summary of the method: as §1
# ELF3 = target: T11, ELF3 (Homo sapiens, UniProt P78545 1-371); conditions: protein: recombinant; tags: N-terminal GST; dsDNA, one strand shown
# T11 sequence: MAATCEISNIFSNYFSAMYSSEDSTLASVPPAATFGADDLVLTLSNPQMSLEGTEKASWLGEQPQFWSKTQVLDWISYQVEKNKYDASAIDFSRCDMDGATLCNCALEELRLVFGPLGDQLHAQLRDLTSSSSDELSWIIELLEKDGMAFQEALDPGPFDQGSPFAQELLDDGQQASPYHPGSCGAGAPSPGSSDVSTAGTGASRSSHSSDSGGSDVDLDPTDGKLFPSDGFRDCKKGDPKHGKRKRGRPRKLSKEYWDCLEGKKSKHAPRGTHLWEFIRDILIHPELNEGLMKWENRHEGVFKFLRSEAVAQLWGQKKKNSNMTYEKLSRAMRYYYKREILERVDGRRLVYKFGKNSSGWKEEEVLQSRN
# Summary of the method: as §1
# CRX = CRX (Homo sapiens, UniProt O43186 1-299); conditions: protein: recombinant; tags: N-terminal GST; dsDNA, one strand shown
# Chain of CRX (O43186 whole entry): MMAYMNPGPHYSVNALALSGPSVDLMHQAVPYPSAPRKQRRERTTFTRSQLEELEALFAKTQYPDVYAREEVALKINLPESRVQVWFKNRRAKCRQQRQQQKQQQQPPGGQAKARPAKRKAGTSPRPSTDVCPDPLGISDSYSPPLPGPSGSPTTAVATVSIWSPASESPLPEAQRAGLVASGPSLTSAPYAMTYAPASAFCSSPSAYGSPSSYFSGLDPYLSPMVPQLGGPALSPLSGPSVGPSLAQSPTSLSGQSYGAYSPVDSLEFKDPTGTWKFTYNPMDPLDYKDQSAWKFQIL
# Summary of the method: as §1
# ETV1 = ETV1 (Homo sapiens, UniProt P50549 1-477); conditions: protein: recombinant; tags: N-terminal GST; dsDNA, one strand shown
# Chain of ETV1 (P50549 whole entry): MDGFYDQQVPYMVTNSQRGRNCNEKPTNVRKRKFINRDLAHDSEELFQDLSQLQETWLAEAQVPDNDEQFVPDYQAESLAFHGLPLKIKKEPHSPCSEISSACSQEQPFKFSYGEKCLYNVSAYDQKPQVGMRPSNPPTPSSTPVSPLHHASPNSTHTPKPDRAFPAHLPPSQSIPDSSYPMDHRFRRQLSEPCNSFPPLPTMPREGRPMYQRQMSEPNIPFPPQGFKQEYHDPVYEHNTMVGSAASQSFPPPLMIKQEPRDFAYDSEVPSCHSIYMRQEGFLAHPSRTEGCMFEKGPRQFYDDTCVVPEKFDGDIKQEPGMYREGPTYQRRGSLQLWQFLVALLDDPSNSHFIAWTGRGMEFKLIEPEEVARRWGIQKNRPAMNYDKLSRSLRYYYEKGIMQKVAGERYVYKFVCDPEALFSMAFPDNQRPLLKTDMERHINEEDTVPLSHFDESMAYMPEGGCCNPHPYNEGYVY
# Summary of the method: as §1
sequence,measurement,setting,value
AACTCC,binding signal,FLI1,"1.47 fold enrichment (6-mer frequency, TF over GST control)"
same,binding signal,ELK1,"1.29 fold enrichment (6-mer frequency, TF over GST control)"
same,binding signal,GABPA,"1.39 fold enrichment (6-mer frequency, TF over GST control)"
same,binding signal,ERG,"1.32 fold enrichment (6-mer frequency, TF over GST control)"
same,binding signal,ELF1,"1.35 fold enrichment (6-mer frequency, TF over GST control)"
same,binding signal,EHF,"1.3 fold enrichment (6-mer frequency, TF over GST control)"
same,binding signal,SPI1,"1.34 fold enrichment (6-mer frequency, TF over GST control)"
same,binding signal,SPIB,"1.32 fold enrichment (6-mer frequency, TF over GST control)"
same,binding signal,ELK3,"1.38 fold enrichment (6-mer frequency, TF over GST control)"
same,binding signal,FEV,"1.32 fold enrichment (6-mer frequency, TF over GST control)"
same,binding signal,ETV5,"1.32 fold enrichment (6-mer frequency, TF over GST control)"
same,binding signal,HSF1,"1.23 fold enrichment (6-mer frequency, TF over GST control)"
same,binding signal,SPIC,"1.32 fold enrichment (6-mer frequency, TF over GST control)"
same,binding signal,ELF4,"1.3 fold enrichment (6-mer frequency, TF over GST control)"
same,binding signal,ELK4,"1.13 fold enrichment (6-mer frequency, TF over GST control)"
same,binding signal,ETV2,"1.23 fold enrichment (6-mer frequency, TF over GST control)"
same,binding signal,ELF3,"1.13 fold enrichment (6-mer frequency, TF over GST control)"
same,binding signal,CRX,"1.19 fold enrichment (6-mer frequency, TF over GST control)"
same,binding signal,ETV1,"1.26 fold enrichment (6-mer frequency, TF over GST control)"
